Bioassay records as filed in PubChem.
Rows were chosen to be rich in hits. Some 0.77% of all compounds tested hit in one or more screens of this group.
HSV augment = increases HSV replication in cells; maximum fold increase; HSV replication augmentation in cells, fold increase; 220,000 tested, 0.005% active; in the data active = maximum fold increase above about 1.5; tested in PC3 cells
L929 necroptosis = blocks zVAD induced death of L929 cells; viability rescue, % at 10 µM; L929 zVAD necroptosis rescue, ATP luminescence, 24 h; with zVAD 60 µM; 220,000 tested, 0.38% active;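 active = activation, scaled between plate controls, above about 75%, limit read from the data; inactive = activation under that limit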;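 note: 0% = zVAD with DMSO and 100% = DMSO alone without zVAD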
Calpain2 inh = inhibitors of pig calpain II; inhibition, % at 16 µM; AID 1236; 220,000 tested, 0.37% active; purified calpain II, fluorogenic peptide substrate, 30 min;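 active = inhibition above about 50%, limit read from the data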
TNF death inh = blocks TNF-alpha induced death of Jurkat FADD-/- cells | Jurkat FADD-/- TNF necroptosis rescue, ATP luminescence, 24 h; 0 = TNF only, 100 = no-TNF cells | activation (protection from cell death), % at 10 µM | 220,000 tested, 0.068% active | AID 463075;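 active = activation, meaning protection from cell death, of at least 50% relative to plate controls; inactive = activation below 50%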;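 note: necroptosis triggered by 40 ng/mL TNF-alpha added together with compound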
An asterisk follows results filed as active; i = inactive; / = no result given.

SMILES	HSV augment	L929 necroptosis	Calpain2 inh	TNF death inh
Cc1cc2cc(CNC(=S)NC3CCCCC3)ccc2[nH]1	i	-1	87*	0
O=C1NCCN/C1=C\C(=O)c1cccc(Br)c1	i	0	8	0
COc1ccc(/C=N/Nc2cc(N(C)C)nc(N(C)C)n2)cc1	i	4	17	0
CCNC(=S)N(CCc1c(C)[nH]c2ccc(Cl)cc12)Cc1ccco1	i	1	59*	1
C/C(N)=C(/C#N)C(=O)CSc1nc2scc(-c3ccccc3)c2c(=O)n1C	i	0	-13	-9
Cc1cc(=O)oc2cc(OCC(=O)OCC(=O)N3CCC(C)CC3)ccc12	i	2	-145	-1
COc1cc(C(=O)NCC(=O)OCCN2C(=O)c3ccccc3C2=O)cc(OC)c1OC	i	1	-31	0
CC(=O)c1ccc(OCCOc2ccc(Cl)c3cccnc23)cc1	i	3	-22	-1
CCOC(=O)C1CCCN(S(=O)(=O)c2cccs2)C1 (stereo unspecified)	i	0	57*	-2
O=C(O)c1ccccc1C(=O)NCc1cccnc1	i	0	9	0
O=C(Cn1cnc([N+](=O)[O-])n1)NCc1ccccc1	/	0	-35	4
CC1CCN(S(=O)C23CC4CC(CC(C4)C2)C3)CC1 (stereo unspecified)	i	1	56*	-1
CNc1nc(NC#N)nc(SC)n1	i	0	25	0
CC(=O)Nc1ccc(Nc2ccc(S(=O)(=O)C(F)(F)F)cc2[N+](=O)[O-])cc1	i	-1	55*	-3
CN1CCN(S(=O)C23CC4CC(CC(C4)C2)C3)CC1 (stereo unspecified)	i	0	-11	0
Cc1ccc(CNc2nc(Cl)c(C#N)s2)cc1	i	2	76*	2
Cc1ccccc1NC1=C/C(=N\S(=O)(=O)c2cccs2)c2ccccc2C1=O	i	22	-3	-27
O=C(c1ccco1)N1CCN(c2ncnc3scc(-c4cccs4)c23)CC1	i	-1	-21	-2
COc1ccc2c(c1)C(=O)CC(O)(C(F)F)O2 (stereo unspecified)	i	0	51*	-1
CCOC(=O)C1CCCN(C(=O)CN2C(=O)/C(=C/c3ccc(OC)cc3)Oc3ccccc32)C1 (stereo unspecified)	i	1	-237	-1
O=C(O)CC(Cc1ccc(Cl)cc1)C(=O)Nc1ccc([N+](=O)[O-])cc1 (stereo unspecified)	i	0	69*	0
Cc1ccc(NC(=O)COc2cccc(/C=C3\SC(=S)N(CCC(=O)O)C3=O)c2)cc1Cl	i	0	76*	4
C(=C\c1ccccc1)/C=N/N1CCN(Cc2ccccc2)CC1	i	1	50*	0
COc1cccc(NC(=O)c2cc(-c3cccnc3)nc3c(Cl)cccc23)c1	i	84*	-31	-7
O=C(/C=C/c1ccc2ccccc2n1)N1CCN(S(=O)(=O)c2ccc(F)cc2)CC1	i	28	-12	5
SMILES	HSV augment	L929 necroptosis	Calpain2 inh	TNF death inh
Cc1ccc(C2CC(c3cccs3)=NN2C(=O)c2ccco2)o1 (stereo unspecified)	i	1	51*	0
CCn1c(COc2ccc(Cl)cc2)nnc1SC1CCc2ccccc2C1=O (stereo unspecified)	i	0	52*	2
Cn1c(N)c(C(=O)COC(=O)c2ncc(Cl)c(Cl)c2Cl)c(=O)n(C)c1=O	i	67	62*	-2
Cc1ccc(Oc2ncccc2C(=O)NCC(=O)O)cc1	i	1	-2	1
CNC(=S)Nc1cc(C)ccc1OC(F)F	i	0	-14	0
Cn1c(NCc2ccco2)nc2c1c(=O)n(Cc1ccc(Br)cc1)c(=O)n2C	i	0	71*	-1
Fc1ccc(/C=N/Nc2ccccn2)cc1	i	73	5	17
Cc1nn(C)c(Sc2ccccn2)c1[N+](=O)[O-]	i	1	3	6
Cc1ccccc1OCc1nc2ccccc2c(=O)n1/N=C/c1c[nH]c2ccccc12	i	3	-17	2
COc1ccc(/C=C/C(=O)NC(=S)Nc2ccc(C(=O)O)cc2)cc1	i	0	74*	6
CN(C)C(=O)CSc1nnc(-c2ccc(F)cc2)c2ccccc12	i	-1	-10	-3
Cc1ccc(F)c(NC(=O)/C(C#N)=C(\O)c2ccc(C(C)(C)C)cc2)c1	i	5	18	1
O=c1[nH]c(/C=C/c2cccc3ccccc23)nc2ccccc12	i	0	-3	0
COc1ccc(CC2SC(=Nc3ccc(F)cc3)NC2=O)cc1 (stereo unspecified)	i	49	-18	9
N#C/C(=C\c1cccc(O)c1)C(=O)Nc1ccc2c(c1)OCCO2	i	2	-9	-1
CCOc1cc(/C=N/NC(=O)c2ccncc2)ccc1OS(C)(=O)=O	i	0	106*	1
O=C(c1ccc(Cl)cc1Cl)N1CCC(c2nc3c(nnn3Cc3ccco3)c(=O)[nH]2)CC1	i	0	70*	-1
CC(C)Cn1c(N)c(C(=O)COC(=O)CC23CC4CC(CC(C4)C2)C3)c(=O)n(C)c1=O	i	-2	71*	-17
CC1=CC(C)(C)Nc2ccc(OC(=O)C(Cc3ccccc3)N3C(=O)c4ccccc4C3=O)cc21 (stereo unspecified)	i	97*	-30	-5
CCOC(=O)c1ccc(NC(=O)Nc2cccc(C)n2)cc1	i	68	36	1
Cc1ccc(C)c(OCCCC(=O)Nc2nccs2)c1	i	0	69*	2
O=C(NCc1cccnc1)c1ccc2c(=O)n(CCCN3CCCC3=O)c(=S)[nH]c2c1	i	3	84*	0
Cn1ncc(Cl)c1C(=O)N1CCN(c2ncccn2)CC1	i	1	-7	-1
CN1CCS/C1=C\C=C1/SC(=S)N(CC(=O)O)C1=O	/	0	64*	0
COc1cc2[nH]c(=S)nc(NCCc3ccc(C)cc3)c2cc1OC	i	0	-25	-2
SMILES	HSV augment	L929 necroptosis	Calpain2 inh	TNF death inh
CCC(=O)N(Cc1ccco1)C1CC(=O)N(c2ccccc2)C1=O (stereo unspecified)	i	2	-4	0
COCC(=O)Nc1ccc([N+](=O)[O-])cc1OC	i	0	20	0
COC(=O)c1ccc(NC(=O)Cn2c(-c3nonc3N)nc3ccccc32)cc1	i	1	-10	1
COc1cc(NC(=O)Cn2ccsc2=N)cc(OC)c1	i	-1	21	4
O=C(CN1C(=O)/C(=C2\SC(=S)N(C3CCS(=O)(=O)C3)C2=O)c2ccccc21)Nc1ccccc1 (stereo unspecified)	i	2	48	-12
C=CCNc1cnn(-c2ccc(C)cc2)c(=O)c1Sc1ccc(C)cc1	i	2	65*	1
O/N=C/c1ccc2ccccc2c1	i	8	-10	0
CCOC(=O)N1CCN(S(=O)(=O)c2cc([N+](=O)[O-])c(C)cc2C)CC1	i	0	-33	0
CCc1cccc(CC)c1NC(=O)c1cc(CN2C(=O)c3ccccc3C2=O)ccc1OC	i	0	50*	0
